The results in this text go back to PubChem BioAssay (NCATS).

Inconclusive results are not listed. Where a call stands in place of a potency, no number is given. Active and inactive are the calls of the source. Calls come from the whole dose curve; as a rule, active = well fitted curve in the direction sought with a large enough effect; inconclusive = small, poorly fitted or top-dose-only effect, or another doubt; inactive = no such curve, though single readings can be large; an effect the other way counts as inactive or inconclusive.

Assay [1] deals with Aldehyde dehydrogenase, mitochondrial (Homo sapiens) (UniProt P05091). Put plainly: qHTS for Inhibitors of the Aldehyde Dehydrogenase Family (ALDH2) Primary screen (AID 2061308). Note: nearly all actives have a fitted effect of over 55% in size. Background: In qHTS, concentration-response curves come from the screen itself.
The target in assay [2] is Retinaldehyde dehydrogenase 3 (Homo sapiens) (UniProt P47895). In words: qHTS for Inhibitors of the Aldehyde Dehydrogenase Family (ALDH1A3) Primary screen (AID 2061315).

On to `Cc1cccc(-n2cnc3cc(C(=O)N4CCCC(c5ccccc5)C4)ccc32)c1` (configuration not stated), for which the Potency result in assay [1] and in assay [2] was “inactive” throughout.
Regarding `Cc1ccc(OCCn2c(CCNC(=O)c3ccccc3)nc3ccccc32)cc1`, the Potency result in assay [1] and in assay [2] was “inactive” in each case.
Consider `COc1ccc(-c2nc3ccccc3n2Cc2ccccc2)cc1COc1ccc(NC(C)=O)cc1`, for which the Potency entry in assay [1] and in assay [2] was “inactive” throughout.
`COc1cccc(C2c3c(ncn(-c4ccccc4Cl)c3=N)Oc3ccc4ccccc4c32)c1` (configuration not stated): the Potency entry in assay [1] and in assay [2] was “inactive” each time.
Turning to `C=C(C(=O)O)[C@@H]1CC[C@@]2(C)CC[C@H](O)[C@@]2(C(C)=O)C1`, the Potency entry in assay [1] and in assay [2] was “inactive” throughout.
Regarding `CN(C)c1cnc2c(O)cccc2c1`, the Potency result in assay [1] and in assay [2] was “inactive” each time.
For `Cc1ccc(N(C)S(=O)(=O)c2ccc3c(c2)CCC(=O)N3)cc1C`, the Potency entry in assay [1] and in assay [2] was “inactive” throughout.
`CCCCNc1nc(C)nc2c1nc(-c1ccccc1)n2CC1CCCN1CC` (configuration not stated): the Potency entry in assay [1] and in assay [2] was “inactive” throughout.
With `O=C(Nc1ccc(Cl)c([N+](=O)[O-])c1)Nc1cccc(-c2ccncc2)n1`, the Potency entry in assay [1] and in assay [2] was “inactive” each time.
Regarding `O=C(Nc1ccc(S(=O)(=O)Nc2nccs2)cc1)c1ccnc(-c2ccccc2)c1`, the Potency entry in assay [1] and in assay [2] was “inactive” in each case.
Consider `CCOC(=O)c1nnc(N[S+](=O)([O-])c2ccc(NC(=O)Cc3ccc(Cl)c(Cl)c3)cc2)s1`, for which the Potency result in assay [1] and in assay [2] was “inactive” in each case.
Regarding `COC(=O)c1c(NC(=O)COC(=O)c2ccc(Cl)cc2[N+](=O)[O-])sc2c1CCCCC2`, the Potency entry in assay [1] and in assay [2] was “inactive” in each case.
In the case of `COc1ccc(-c2nnc3n2N=C(c2c(OC)cccc2OC)CS3)cc1`, the Potency result in assay [1] and in assay [2] was “inactive” throughout.
In the case of `COc1ccc(C2=Nn3c(nnc3-c3ccccc3C(F)(F)F)SC2)cc1O[C@H]1CCOC1`, the Potency entry in assay [1] and in assay [2] was “inactive” throughout.
Take `CCCCN(C)C(=O)Cn1nc(-c2ccc(F)cc2)ccc1=O`: the Potency entry in assay [1] and in assay [2] was “inactive” throughout.
As for `COc1ccc(CCC(=O)NCCc2nc3ccccc3n2CCOc2ccc(C)cc2)cc1`, the Potency entry in assay [1] and in assay [2] was “inactive” each time.
For `CCOc1ccccc1-c1nnc2n1N=C(c1c(OC)cccc1OC)CS2`, the Potency entry in assay [1] and in assay [2] was “inactive” throughout.
Take `CCCn1c(C)nc2c(N3CCC(N(C)C)C3)nc(C)nc21` (configuration not stated): the Potency entry in assay [1] and in assay [2] was “inactive” in each case.
For the compound `Cc1nc(CCNc2ncnc3ccc(-c4ccc5c(c4)OCO5)cc23)cs1`, the Potency result in assay [1] and in assay [2] was “inactive” in each case.
`C[C@@H]1CC[C@]2(C(=O)O[C@@H]3O[C@H](CO)[C@@H](O)[C@H](O)[C@H]3O)CC[C@]3(C)C(=CCC4[C@@]5(C)C[C@@H](O)[C@H](O)[C@](C)(C(=O)O)C5CC[C@]43C)[C@@H]2[C@]1(C)O` (some centres not stated): the Potency result in assay [1] and in assay [2] was “inactive” throughout.
Regarding `Cc1ccc(-c2nc3ccccc3[nH]2)cc1NC(=O)c1ccc(-c2cccc(Cl)c2)o1`, the Potency entry in assay [1] and in assay [2] was “inactive” in each case.
In the case of `COC(=O)c1ccc2c(c1)/C(=C/c1cc(Br)c(O)c(Br)c1)C(=O)N2`, the Potency entry in assay [1] and in assay [2] was “inactive” throughout.
On to `Nc1ncnc2c1nc(N)n2[C@@H]1O[C@H](CO)[C@@H](O)[C@H]1O`, for which the Potency entry in assay [1] and in assay [2] was “inactive” each time.
With `COc1cc(NS(=O)(=O)c2ccc3ccccc3c2)c2ncccc2c1`, the Potency result in assay [1] and in assay [2] was “inactive” throughout.
For `CC1CCC/C=C/C(=O)c2c(O)cc(O)cc2CC(=O)O1` (configuration not stated), the Potency entry in assay [1] and in assay [2] was “inactive” throughout.
Consider `Cc1ccc(NS(=O)(=O)c2cc3c(cc2N[C@H](C)CO)NC(=O)CC3)cc1C`, for which the Potency entry in assay [1] and in assay [2] was “inactive” in each case.
Regarding `COc1ccc(NC(=O)c2cnn3c(-c4ccccc4)cc(C)nc23)cc1`, the Potency result in assay [1] and in assay [2] was “inactive” in each case.
For `Cc1c(P(=S)(c2ccccc2)c2ccccc2)c2ccccc2n1CCc1ccccc1`, the Potency result in assay [1] and in assay [2] was “inactive” each time.
`O=C1Nc2ccccc2/C1=C\c1ccc(O)cc1`: the Potency entry in assay [1] and in assay [2] was “inactive” each time.
With `C[C@@H](N)C(=O)Nc1cccc(-c2nn3c(=O)cc(N4CCNCC4)nc3s2)c1`, the Potency result in assay [1] and in assay [2] was “inactive” in each case.
Take `Nc1nc(NCC2CCC(CNS(=O)(=O)c3cccc4ccccc34)CC2)nc2ccccc12` (configuration not stated): the Potency entry in assay [1] and in assay [2] was “inactive” each time.
On to `C=C1C(=O)OC2/C=C(\COC(C)=O)CC/C=C(\C=O)CC(OC(=O)CC(C)C)C12` (configuration not stated), for which the Potency result in assay [1] and in assay [2] was “inactive” throughout.
As to `Cn1nnnc1Sc1ncnc2scc(-c3ccccc3S(C)(=O)=O)c12`, the Potency entry in assay [1] and in assay [2] was “inactive” throughout.
On to `Cc1ccc(S(=O)(=O)Nc2cccc3cccnc23)cc1`, for which the Potency entry in assay [1] and in assay [2] was “inactive” each time.
In the case of `O=C(O)c1ccc2c(c1)C(=O)N([C@H](Cc1ccc([N+](=O)[O-])cc1)C(=O)O)C2=O`, the Potency result in assay [1] and in assay [2] was “inactive” each time.
Regarding `CCC/C=C\C=C/CCc1cc(O)c([C@@H]2O[C@H](CO)[C@@H](O)[C@H](O)[C@H]2O)c(O)c1C(=O)OC`, the Potency entry in assay [1] and in assay [2] was “inactive” in each case.
Take `CN(C)c1oc(-c2cccc3ccccc23)nc1C#N`: the Potency result in assay [1] and in assay [2] was “inactive” each time.
In the case of `CC(=O)NS(=O)(=O)c1ccc(NC(=O)c2cc(-c3ccc(C)c(C)c3)nc3ccccc23)cc1`, the Potency entry in assay [1] and in assay [2] was “inactive” in each case.
As to `COc1ccc(CC(=O)Nc2nc(-c3ccc4c(c3)CCN4C(=O)c3ccccc3C)c(C)s2)cc1`, the Potency entry in assay [1] and in assay [2] was “inactive” each time.
Regarding `Cc1cc(NS(=O)(=O)c2ccc(NC(=O)Cc3cccc(Cl)c3)cc2)no1`, the Potency entry in assay [1] and in assay [2] was “inactive” in each case.
On to `CO[C@H]1C[C@@H]2CC[C@@H](C)[C@@](O)(O2)C(=O)C(=O)N2CCCC[C@H]2C(=O)O[C@H]([C@@H](C)C[C@@H]2CC[C@@H](O)[C@H](OC)C2)CC(=O)[C@H](C)/C=C(\C)[C@@H](O)[C@@H](OC)C(=O)[C@H](C)C[C@H](C)/C=C/C=C/C=C/1C`, for which the Potency entry in assay [1] and in assay [2] was “inactive” each time.
